Drawing on PubChem BioAssay, this text covers z-score and composite z-score for 13 compounds.

Calls of active or inactive are those of the source.

Experiment [1] in a line: optical density shifts of acrAB sulA E. coli – strain DRC41, OD650, 48 h, E. coli filamentation inducer project, primary screen (AID 1152).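 Also: E. coli MC1000 strain DRC41 lacking acrAB efflux pump and sulA.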 Conditions: higher = more signal, called active from +8 up or from −8 down.
Experiment [2] is described as follows: probe aLefty1 binding on compound microarray – biochemical, small-molecule microarray, 635/667 nm fluorescence, primary screen (AID 1153).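 Also: score merges spot fluorescence with signal-to-noise ratio from the scanned slide images.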 The conditions noted are these: higher = more signal.
Experiment [3] can be described thus: plasmodial surface anion channel blockers, osmotic lysis – cell-based, P. falciparum Indochina, OD700, 1 h, primary screen (AID 1154). Conditions: P. falciparum Indochina infected RBC osmotic lysis, higher = more signal, called active from +8 up or from −8 down.
The nature of experiment [4]: plasmodial surface anion channel blockers, osmotic lysis – cell-based, P. falciparum Indochina, OD700, 2 h, primary screen (AID 1155).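 Also: lysis reports solute entry through the parasite surface anion channel PSAC.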 Conditions: P. falciparum Indochina infected erythrocytes, higher = more signal, called active from +8 up or from −8 down.
Experiment [5] in a line: changes in parasitized red cell lysis, either direction – P. falciparum Indochina, OD700, 3 h, PSAC antagonist project, primary screen (AID 1156). The conditions noted are these: P. falciparum-infected erythrocytes, osmotic lysis, higher = more signal, called active from +8 up or from −8 down.
Experiment [6] in a line: plasmodial surface anion channel blockers, osmotic lysis – cell-based, P. falciparum Indochina, OD700, 18 h, primary screen (AID 1157). Conditions: P. falciparum Indochina infected erythrocytes, osmotic lysis OD700, 18 h; higher = more signal, called active from +8 up or from −8 down.
Experiment [7] can be described thus: S6 kinase pathway phospho-S6 level changes – cell-based, A549, cytoblot, luminescence, serum-stimulated, primary screen (AID 1158).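 Also: serum-stimulated A549 lung adenocarcinoma cells; signal is phosphorylated S6 detected by cytoblot immunostaining with HRP secondary.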 Conditions: 5 h, higher = more signal.
The target in experiment [8] is NADPH oxidase 2 (Homo sapiens) (UniProt P04839). The experiment in a line: compounds shifting NOX2 Amplex Red fluorescence – cell-based, HEK293-NOX2, PMA-stimulated, NOX inhibitor project, primary screen (AID 1159). Also: test concentration not given here. The conditions noted are these: 45 min, higher = more signal, called active from +8 up or from −8 down.
NADPH oxidase 2 (Homo sapiens), sequence (P04839 whole entry, looked up): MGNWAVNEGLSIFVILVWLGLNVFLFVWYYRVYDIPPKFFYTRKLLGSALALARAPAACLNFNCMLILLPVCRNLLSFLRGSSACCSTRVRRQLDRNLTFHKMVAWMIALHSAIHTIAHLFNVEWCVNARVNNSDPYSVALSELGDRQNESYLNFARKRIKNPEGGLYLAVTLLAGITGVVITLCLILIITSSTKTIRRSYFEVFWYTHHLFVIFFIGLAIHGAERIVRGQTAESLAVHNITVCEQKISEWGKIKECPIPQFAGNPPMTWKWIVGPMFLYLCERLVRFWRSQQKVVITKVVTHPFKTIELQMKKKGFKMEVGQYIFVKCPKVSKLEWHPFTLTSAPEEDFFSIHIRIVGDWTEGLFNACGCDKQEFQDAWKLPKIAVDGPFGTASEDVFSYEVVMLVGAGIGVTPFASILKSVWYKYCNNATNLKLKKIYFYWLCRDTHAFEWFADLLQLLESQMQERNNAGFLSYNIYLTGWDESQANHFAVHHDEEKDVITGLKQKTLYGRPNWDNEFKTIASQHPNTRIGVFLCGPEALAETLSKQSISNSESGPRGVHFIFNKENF
Experiment [9] has as its target NADPH oxidase 4 (Homo sapiens) (UniProt Q9NPH5). Description: compounds shifting NOX4 Amplex Red fluorescence – cell-based, HEK293-NOX4, tetracycline-induced, NOX inhibitor project, primary screen (AID 1160). The conditions noted are these: HEK293-NOX4, Amplex Red H2O2 fluorescence, 45 min; higher = more signal, called active from +8 up or from −8 down.
The target in experiment [10] is NADPH oxidase 5 (Homo sapiens) (UniProt Q96PH1). Description: compounds shifting NOX5 Amplex Red fluorescence – cell-based, HEK293-NOX5, NOX inhibitor project, primary screen (AID 1161). Conditions: HEK293-NOX5, ionomycin, 45 min, higher = more signal.
NADPH oxidase 5 (Homo sapiens), sequence (Q96PH1 whole entry, looked up): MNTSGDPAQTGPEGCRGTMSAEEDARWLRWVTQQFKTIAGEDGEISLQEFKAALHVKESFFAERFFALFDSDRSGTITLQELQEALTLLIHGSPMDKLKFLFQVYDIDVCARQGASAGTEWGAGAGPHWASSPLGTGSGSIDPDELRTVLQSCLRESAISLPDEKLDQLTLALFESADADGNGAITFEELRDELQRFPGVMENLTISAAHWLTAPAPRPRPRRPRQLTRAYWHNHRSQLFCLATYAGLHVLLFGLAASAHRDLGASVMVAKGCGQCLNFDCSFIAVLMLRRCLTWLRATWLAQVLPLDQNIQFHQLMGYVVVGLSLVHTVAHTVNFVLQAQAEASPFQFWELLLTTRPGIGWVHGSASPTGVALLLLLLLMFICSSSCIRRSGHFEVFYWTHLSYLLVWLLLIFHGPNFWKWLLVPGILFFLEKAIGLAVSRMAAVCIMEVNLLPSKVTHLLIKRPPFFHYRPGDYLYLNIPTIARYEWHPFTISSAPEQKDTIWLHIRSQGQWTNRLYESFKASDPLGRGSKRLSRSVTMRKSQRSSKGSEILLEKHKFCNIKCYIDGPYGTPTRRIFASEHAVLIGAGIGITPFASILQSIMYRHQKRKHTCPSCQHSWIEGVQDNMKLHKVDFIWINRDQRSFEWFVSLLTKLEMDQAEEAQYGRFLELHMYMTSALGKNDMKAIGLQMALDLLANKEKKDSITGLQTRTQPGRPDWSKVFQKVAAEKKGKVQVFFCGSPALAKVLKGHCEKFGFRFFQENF

NADPH oxidase 4 (Homo sapiens), sequence (Q9NPH5 whole entry, looked up): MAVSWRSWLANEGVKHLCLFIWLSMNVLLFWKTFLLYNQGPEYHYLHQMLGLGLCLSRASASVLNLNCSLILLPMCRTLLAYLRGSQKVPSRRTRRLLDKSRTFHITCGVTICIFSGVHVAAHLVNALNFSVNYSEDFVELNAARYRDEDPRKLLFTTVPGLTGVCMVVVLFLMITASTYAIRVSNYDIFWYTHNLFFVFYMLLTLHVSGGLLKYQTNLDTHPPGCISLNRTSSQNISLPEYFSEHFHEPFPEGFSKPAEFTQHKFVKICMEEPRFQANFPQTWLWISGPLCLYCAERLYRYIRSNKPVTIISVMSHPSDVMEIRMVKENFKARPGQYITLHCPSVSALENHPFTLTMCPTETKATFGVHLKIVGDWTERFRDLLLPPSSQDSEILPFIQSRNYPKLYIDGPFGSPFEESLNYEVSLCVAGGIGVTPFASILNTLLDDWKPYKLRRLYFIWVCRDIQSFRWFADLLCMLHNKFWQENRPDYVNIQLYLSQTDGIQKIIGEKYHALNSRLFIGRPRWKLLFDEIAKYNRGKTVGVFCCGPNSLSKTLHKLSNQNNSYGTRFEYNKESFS

For the compound `O=C(O)C1=CC[C@H]2C(=O)N(c3ccccc3)C(=O)[C@@H]12`, the z-score is -0.569 (inactive) in [1]; 0.61 (inactive) in experiment [3]; 1.11 (inactive) in experiment [4]; -0.803 (inactive) in [5]; 0.707 (inactive) in experiment [6]; -1 in experiment [7]. Further, the z-score in [8] is 0.536 (inactive); in [9], -0.267 (inactive); in experiment [10], -0.253. The compound also came in with a composite z-score in experiment [2] of 0.348.

As to `COC(=O)Cn1c(C(=O)N(C)C)cc2c1C[C@H]1CN(C(=O)c3ccccc3)[C@@](Cc3ccccc3)(C(=O)OC)[C@@H]21`, the z-score in experiment [1] was -2.08 (inactive); in [3] it was -0.424 (inactive); in experiment [4], -0.734 (inactive); in experiment [5], -0.486 (inactive); in experiment [6], -1.31 (inactive); in [7] it was 0.17. In addition, the z-score was 0.363 (inactive) in experiment [8], 1.59 (inactive) in experiment [9] and -0.11 in experiment [10]. In [2], this compound came in with a composite z-score of 0.155.

Regarding `CC1C2C(CCCO)=CC(C3C(=O)N(C)C(=O)C23)N1Cc1cccc(OC(F)(F)F)c1` (stereo not given), the z-score is 0.337 (inactive) in experiment [1]; 1.38 (inactive) in experiment [3]; 0.938 (inactive) in experiment [4]; 1.07 (inactive) in [5]; 0.528 (inactive) in experiment [6]; 1.04 in experiment [7]. Moreover, the results for the z-score in [8], in experiment [9] and in experiment [10] were 0.733 (inactive), -0.702 (inactive) and 0.455, respectively. In addition, in [2], the composite z-score was -0.0083.

As to `COc1ccc(C(O)C2C=CC3C(=O)N(C)C(=O)C3N2Nc2ccccc2)cc1` (stereo not given), the z-score is -0.485 (inactive) in [1]; 0.929 (inactive) in experiment [3]; 0.865 (inactive) in experiment [4]; 0.213 (inactive) in [5]; 0.973 (inactive) in [6]; -0.423 in experiment [7]. Further, the figures for the z-score in experiment [8], in experiment [9] and in experiment [10] were -1.26 (inactive), -2.67 (inactive) and -1.96, respectively. This compound yielded a composite z-score in experiment [2] of 0.211.

In the case of `C=C[C@H](C)[C@@H](OC(=O)Nc1ccc(SC)cc1)c1ccc(OCCO)cc1`, the z-score is -2.61 (inactive) in experiment [1]; 28.3 (active) in [3]; 20.6 (active) in [4]; 3.01 (inactive) in [5]; 2.27 (inactive) in experiment [6]; -0.336 in [7]. For the same compound, the z-score is -1.31 (inactive) in experiment [8], -1.23 (inactive) in experiment [9] and 0.0398 in experiment [10]. In addition, the composite z-score in experiment [2] worked out at 0.459.

As for `C=CCNC(=O)[C@@H]1[C@H]2C(=O)O[C@H](c3ccccc3)[C@H](c3ccccc3)N2[C@H](c2ccc(O)cc2)[C@@]12C(=O)N(C(=O)OCCOC)c1ccc(C#CCC(C(=O)OC)C(=O)OC)cc12`, the z-score was 1.17 (inactive) in experiment [1]; 2.41 (inactive) in experiment [3]; 0.225 (inactive) in experiment [4]; -0.451 (inactive) in experiment [5]; 0.393 (inactive) in [6]; 0.0945 in experiment [7]. In addition, the z-score in experiment [8] is 0.932 (inactive); in experiment [9], 0.584 (inactive); in experiment [10] it was 0.831. The compound also yielded a composite z-score in [2] of 0.0026.

On to `CCCCN1CC=CC23O[C@@H]4/C=C\CCC(C)OC(=O)C4[C@H]2C(=O)N(CCO)[C@@H]3C1=O` (stereo not given in full), for which the z-score is 1.36 (inactive) in [1]; 2.6 (inactive) in [3]; 0.254 (inactive) in [4]; 0.336 (inactive) in experiment [5]; 0.479 (inactive) in [6]; 0.7 in experiment [7]. The z-score is 1.01 (inactive) in experiment [8], 0.416 (inactive) in experiment [9] and 2.29 in experiment [10]. The compound further displayed a composite z-score in [2] of -0.386.

Turning to `COCCCNC(=O)[C@@]1(Cc2ccccc2I)c2ccccc2C(=O)N(C2CCCCC2)[C@H]1c1ccc(CO)cc1`, the z-score was 0.0773 (inactive) in [1]; 8.09 (active) in [3]; 0.695 (inactive) in experiment [4]; 2.44 (inactive) in [5]; 0.623 (inactive) in experiment [6]; 0.453 in experiment [7]. For the same compound, the z-score in experiment [8] is 0.392 (inactive); in experiment [9], -1.2 (inactive); in experiment [10], -3.06. This compound also showed a composite z-score in [2] of 0.293.

As for `COCCCNC(=O)[C@@]1(Cc2ccccc2I)c2ccccc2C(=O)N(Cc2ccccc2C(F)(F)F)[C@H]1c1ccc(CO)cc1`, the z-score was -0.506 (inactive) in experiment [1]; 3.42 (inactive) in experiment [3]; 1.31 (inactive) in experiment [4]; 2.09 (inactive) in experiment [5]; 0.866 (inactive) in experiment [6]; -0.55 in experiment [7]. Besides, the z-score in [8] was 0.227 (inactive); in [9] it was -1.01 (inactive); in experiment [10] it was -1.42. Further, the composite z-score in experiment [2] is -0.142.

Turning to `CC(C)N1C(=O)[C@@]2(Cc3ccccc31)c1ccccc1C(=O)N(Cc1ccccc1C(F)(F)F)[C@H]2c1ccc(CO)cc1`, the z-score was -0.49 (inactive) in experiment [1]; 0.382 (inactive) in experiment [3]; 0.596 (inactive) in [4]; 0.238 (inactive) in experiment [5]; 0.501 (inactive) in experiment [6]; -0.0346 in experiment [7]. Moreover, the values for the z-score in [8], in experiment [9] and in experiment [10] were 0.449 (inactive), -1.18 (inactive) and 0.56, respectively. Moreover, the composite z-score in experiment [2] is -0.853.

`CCOC(=O)C1=C[C@@H](C(C)(C)C)N(S(=O)(=O)c2ccc(C)cc2)[C@H]1c1ccc(OC)cc1`: the z-score is -0.0371 (inactive) in experiment [1]; 1.44 (inactive) in experiment [3]; 1.11 (inactive) in experiment [4]; 0.457 (inactive) in [5]; 0.71 (inactive) in experiment [6]; -0.454 in [7]. The z-score was -1.67 (inactive) in experiment [8], 0.244 (inactive) in [9] and 1.65 in experiment [10]. In [2], this compound gave a composite z-score of 0.235.

Consider `COC(=O)[C@]1(Cc2ccccc2CN=[N+]=[N-])N=C(c2ccc(OCCCO)cc2)O[C@@H]1c1ccccc1N=[N+]=[N-]`, for which the z-score in experiment [1] was 0.204 (inactive); in experiment [3], 31.1 (active); in experiment [4], 28.4 (active); in experiment [5], 0.444 (inactive); in [6], 7.23 (inactive); in [7], -0.424. In addition, the z-score in [8] was -0.938 (inactive); in [9], 0.298 (inactive); in [10], 1.44. Further, the composite z-score in experiment [2] amounted to 0.167.

In the case of `C=CCNC(=O)[C@H]1[C@@H]2C(=O)O[C@@H](c3ccccc3)[C@@H](c3ccccc3)N2[C@@H](c2ccc(OCCO)cc2)[C@]12C(=O)N(C(=O)OCCOC)c1ccc(C#CCNC(N)=O)cc12`, the z-score in experiment [1] was 0.33 (inactive); in experiment [3], 2.53 (inactive); in experiment [4] it was 0.666 (inactive); in experiment [5], 1.09 (inactive); in [6], 0.83 (inactive); in experiment [7], 0.387. Further, the z-score in experiment [8] is 1.76 (inactive); in experiment [9], 1.44 (inactive); in experiment [10], 0.12. Further, the composite z-score in [2] turned out to be 0.298.
